Most compounds without a hit are left out; they make up all but 13% or so of the library.
UCHL1 inh: human UCHL1 deubiquitinase inhibition. P09936. purified UCHL1, Ub-rhodamine cleavage fluorescence. inhibition, % at 20 µM. 47,000 tested, 0.2% active. AID 1645859
USP30 block: human USP30 deubiquitinase inhibition | purified USP30, Ub-rhodamine cleavage fluorescence | inhibition, % at 25 µM | AID 1645860 | 47,000 tested, 5.3% active | Q70CQ3
USP8 inh: human USP8 deubiquitinase inhibition; P40818; inhibition, % at 20 µM; AID 1645853; 47,000 tested, 4.2% active; purified USP8, Ub-rhodamine cleavage fluorescence, 30 min
USP7 inh: inhibitors of human USP7 deubiquitinase | Q93009 | purified USP7, Ub-rhodamine cleavage fluorescence | inhibition, % at 20 µM | 47,000 tested, 0.3% active | AID 1645854
USP17 block: human USP17-like deubiquitinase inhibition | A8MUK1 | purified USP17, Ub-rhodamine cleavage fluorescence, 3 h | inhibition, % at 50 µM | 47,000 tested, 6.5% active
USP10 block: inhibitors of human USP10 deubiquitinase. Q14694. purified USP10, Ub-rhodamine fluorescence, 60 min. inhibition, % at 20 µM. 47,000 tested, 1.1% active. AID 1645856
Each line names hits and unclear results; the compound was inactive in the other large screens. Cut-off read from the data, not from the text of the source: active = inhibition above about 30%; inactive = the rest.

Cc1cccc(C(=O)Nc2nnc(Cc3cn(C)c4ccccc34)s2)c1	USP8 inh 33.5
C[C@@H]1O[C@@H](O[C@H]2[C@H](O[C@H]3[C@H](O[C@H]4CC[C@@]5(C)[C@@H](CC[C@]6(C)[C@@H]5CC=C5[C@@H]7CC(C)(C)CC(=O)[C@]7(C)CC[C@]56C)[C@@]4(C)CO)O[C@H](C(=O)O)[C@@H](O)[C@@H]3O)OC[C@@H](O)[C@@H]2O)[C@H](O)[C@H](O)[C@H]1O	USP30 block 52.9, USP17 block 31.5
NC(=O)c1cccc(Nc2nc(C(F)(F)F)nc3ccccc23)c1	none
Cc1cccc(Cc2noc(Cn3ccc4ccn(C)c4c3=O)n2)c1	none
N#Cc1ccc(Sc2ccccc2)c(NC(=O)c2ccc(F)cc2)c1	USP30 block 30.7
Cn1c(SCCOc2ccccc2)nnc1-c1ccc2c(c1)OCCCO2	none
O=C(CCn1c(=O)c2ccccc2n(Cc2cc(=O)n3ccccc3n2)c1=O)NCCc1ccc(Cl)cc1	USP30 block 61.4, USP17 block 48.4
CC(C(=O)Nc1ccc(F)c(F)c1)(C(F)(F)F)C(F)(F)F	none
O=C1C[C@@H](O)[C@H](O)[C@@]23O[C@@]12C1(Oc2cccc4cccc(c24)O1)[C@@H]1O[C@@H]1[C@@H]3O	USP17 block 81
O=C(Nc1ccccc1F)c1ccc(C(=O)c2ccccc2)cc1	USP17 block 34.9
CC(C)OC(=O)c1cc2c(ccn2C)n1Cc1ccc2ccccc2n1	USP8 inh 56.0
CCN1CC[C@@H]2[C@H]1C(=O)N(C)[C@@H](Cc1ccccc1)C(=O)N2C	none
Cc1ccc(-c2nc3nc(C)cc(N4CCCCC4C)n3n2)cc1 (configuration not stated)	none
Cc1c(C)n(-c2ccccc2)c2ncn(CC(=O)NCc3ccc(F)cc3)c(=O)c12	USP30 block 40
O=C(CSc1nc2ncc(Cl)cc2[nH]1)Nc1ccc(OCc2ccccc2)cc1	USP17 block 38.1
O=C1COc2ccc(-c3cc4n(c3)CCc3cc5c(cc3-4)OCO5)cc2N1	USP8 inh 43
Cc1ccc(Nc2nc(C(=O)NCc3ccc4c(c3)OCO4)cc3occc23)cc1Cl	USP8 inh 76, USP17 block 66
Cn1c(SCc2ccc(C(C)(C)C)cc2)nc(-c2ccccc2)c1-c1ccccc1	USP30 block 34
O=c1c2cnc(N3CCCC3)nc2ccn1-c1ccc([N+](=O)[O-])cc1	none
COc1ccc(C2CC(=O)N(c3cccc(Cl)c3)C(=O)C2)cc1OC	none
CC1=C(c2ccc(F)cc2)S(=O)(=O)N=C1Nc1cc(C)cc(C)c1	none
CCOc1cccc(-c2noc(-c3nn(-c4cccc(C)c4)ccc3=O)n2)c1	USP8 inh 88
CC(C)c1ccc(NC(=O)C2CCN(S(=O)(=O)c3cccc4cnccc34)CC2)cc1	none
Cc1ccc(CNC(=O)c2cc(=O)nc3sc(N4CCCCCC4)nn23)cc1	USP30 block 31
O=C(Nc1ccc2c(c1)OCO2)c1ccc(CN2CCc3ccccc3C2)cc1	none
COc1ccc2c(c1)CCc1c-2n[nH]c1C(=O)N1CCC(C(N)=O)CC1	USP30 block 30
Cc1ccc(Nc2nc(NCCc3ccccc3)nc3c2cnn3C)cc1	USP17 block 73.5
O=S(=O)(c1ccc(Cl)cc1)c1nc(-c2ccccc2)oc1N1CCOCC1	none
O=C(Cc1ccc(F)cc1)Nc1ccc(N2CCOCC2)cc1	none (no result: USP7 inh)
Cc1cc(C)c(C(=O)CSc2nnc(-c3ccccc3)o2)cc1C	USP8 inh 56
CCOC(=O)C1CCN(C(=O)c2cccc(S(=O)(=O)Nc3ccccc3Cl)c2)CC1	none
O=C(Nc1nnc(Cc2ccccc2)s1)c1cc(=O)[nH]c2ccccc12	none
COc1cc(-c2ccccc2)c(O)c(O)c1-c1ccccc1	UCHL1 inh 36.4, USP30 block 90.9, USP8 inh 72.5, USP7 inh 61.2, USP17 block 98.9, USP10 block 67.4
Fc1ccc(Nc2nc(-c3ccccn3)nc3ccccc23)cc1	USP30 block 31, USP17 block 39
CC(C)c1cc(C(=O)NCc2cccnc2-n2cccn2)c2ccccc2n1	none
COc1ccc(CCNc2nc3cc(C)nn3c3ccccc23)cc1OC	none
COc1cccc(NC(=O)C2CCN(C(=O)c3cc(-c4cccnc4)n[nH]3)CC2)c1	none
Cc1ccc(C)c(N2CCn3c2nc2c3c(=O)[nH]c(=O)n2C)c1	none
COc1ccc(S(=O)(=O)NCc2c(C)noc2C)cc1Cl	none
CSc1ccc(CNC(=O)Cn2nc(C)c3c(C)n(-c4ccccc4)nc3c2=O)cc1	USP8 inh 89, USP17 block 40, USP10 block 46
CC(=O)N1CCCCCC1C1CCN(Cc2ccc(C#N)cc2)CC1 (configuration not stated)	none (no result: USP30 block)
Cn1c(=O)c(-c2ccc(C(=O)NCc3cccc(Cl)c3)cc2)nc2cccnc21	USP30 block 82.3, USP8 inh 43.3, USP17 block 66.9
O=C(NCc1ccc(Cl)cc1)c1cc2c(s1)-c1ccccc1OC2	USP30 block 54.7, USP8 inh 73.6, USP17 block 87.5, USP10 block 43.7
O=C(CN(Cc1ccccc1)c1ccccn1)N1CCOCC1	none
COc1ccccc1CCNC(=O)C(=O)c1c(C)n(C)c2ccccc12	none
CCn1c(CNC(=O)c2ccco2)nnc1SCC(=O)Nc1cccc(C)c1	none
Cc1ncc(-c2ccccn2)c(-c2ccc(CNC(=O)Cc3sc(C)nc3C)cc2)n1	USP8 inh 36
Cc1ccc(CNC(=O)c2cccc(N3C(=O)N4CCc5c([nH]c6ccccc56)[C@@]4(C)C3=O)c2)cc1	USP17 block 64
CCN(C(=O)CSc1nc2ncccc2o1)c1ccccc1	none
COc1ccc(CCNC(=O)CN2C(=O)c3ccccc3C2c2c(C)[nH]c3ccccc23)cc1OC (configuration not stated)	none
Cc1nc(-c2cccc(N3CC(C(=O)NC4CCCC4)CC3=O)c2)no1 (configuration not stated)	none
COCC(C)Nc1ncc(-c2cnccn2)c(-c2ccc(C)s2)n1 (configuration not stated)	USP17 block 63
CNc1nc(C2CCCCN2C(=O)c2ccc(=O)n(C)c2)nc2c1CCN(C)C2 (configuration not stated)	none
Cc1ccc(C(=O)N2CCc3c(c(-c4nc(C5CC5)no4)nn3C)C2)s1	none
COC(=O)c1ccc(C(=O)Nc2cc3ccccc3cc2NC(=O)c2ccc(C(=O)OC)cc2)cc1	USP30 block 41, USP17 block 68
CCOC(=O)c1ccc(NC(=O)Cn2cnc3scc(-c4ccc5c(c4)CCCC5)c3c2=O)cc1	none
O=C(NC1CCCC1)C1CC(=O)N(c2cccc(-c3noc(-c4cccs4)n3)c2)C1 (configuration not stated)	USP17 block 61, USP10 block 45
Cc1ccc(OCC(=O)NCCn2c(=O)[nH]c3cncnc32)cc1	none
COc1ccc(NC(=O)c2oc(=O)c3ccccc3c2-c2ccccc2)cc1Cl	none
COc1ccc(N(CC(=O)Nc2ccc(OC)c(OC)c2)S(=O)(=O)c2c(C)nn(C)c2C)cc1	USP30 block 40.7
COc1cccc(-n2nnc(C(=O)Nc3ccc(C)c(C)c3)c2C)c1	none
O=C(CCc1nnc2ccc(N3CCCCC3)nn12)NCCN1CCOCC1	USP8 inh 40.9
CC(C)OC(=O)c1cc2c(ccn2C)n1CC(=O)N(Cc1ccc(Cl)cc1)c1ccccc1	USP8 inh 66.6
Cc1ccc(-n2c(Cc3cccc4ccccc34)nnc2SCC(=O)NC2CCS(=O)(=O)C2)c(C)c1 (configuration not stated)	USP17 block 42.3

Screening results from PubChem.
